The record followed here is PubChem BioAssay (NCATS).

Holding throughout (assay): qHTS profiling for inhibitors of Plasmodium falciparum proliferation (AID 504749); note: nearly all actives have a fitted effect of over 60% in size
What all share (conditions): P. falciparum in erythrocytes, SYBR Green DNA, 72 h; series mostly up to 28.7 µM

In test [1] the test system is P94_40. A digest of the protocol: (§1)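 Parasite proliferation within erythrocytes, 72 h exposure. Endpoint: SYBR Green I fluorescence after overnight lysis at room temperature. Controls: 0.29 uM artemisinin, DMSO.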
Test [2] relates to PC15. In a few lines: as §1
The test system of test [3] is PC49. A digest of the protocol: as §1
Test [4] relates to TAB165. A digest of the protocol:
as §1

Test [5] deals with W2. In a few lines:
as §1

For test [6], the system named is PAD. In a few lines: as §1
In test [7] the test system is SC27B. A digest of the protocol:
as §1

For test [8], the system named is TAB109. In a few lines:
as §1

Test [9] has as its system TAB113. In a few lines: as §1
In test [10] the test system is PC26. In a few lines:
as §1

Records with an inconclusive call do not appear. Active and inactive are the calls of the source. Calls come from the whole dose curve; as a rule, active = well fitted inhibition curve with a large enough effect; inconclusive = small, poorly fitted or top-dose-only effect; inactive = flat fitted curve, though single readings scatter.
Potency is the fitted concentration of half-maximal effect.

Take `CN(C)CC/C=C1\c2ccccc2Sc2ccc(Cl)cc21`: the Potency is 10 µM (active) in test [1]; 11.2 µM (active) in [2]; 11.2 µM (active) in test [3]; 7.94 µM (active) in test [4]; 2.69 µM (active) in test [5].

In the case of `CN1CCC(=C2c3ccccc3Sc3ccccc32)CC1`, the Potency in [1] is 10 µM (active); in test [6] it was 12.6 µM (active); in test [7], 11.2 µM (active); in test [8], 11.2 µM (active); in test [9] it was 11.2 µM (active); in test [4], 7.94 µM (active). The Potency in [5] is 2.13 µM (active). Also, in test [3], the Potency result is “inactive”.

Turning to `CCOc1ccc(Cc2nccc3cc(OCC)c(OCC)cc23)cc1OCC`, the Potency entry in test [1], in [6], in [2], in [7], in test [8] and in test [9] was “inactive” each time.

As for `CCCCCCCCCCCCCCCC[N+](C)(C)CC`, the Potency is 3.98 µM (active) in test [1]; 8.91 µM (active) in [6]; 8.91 µM (active) in [2]; 5.36 µM (active) in [10]; 5.62 µM (active) in [7]; 4.47 µM (active) in test [8]. The Potency in test [9] was 5.01 µM (active); in [4] it was 4.47 µM (active); in [5], 3.79 µM (active).

For the compound `CN1CCN(CCCN2c3ccccc3Sc3ccc(S(=O)(=O)N(C)C)cc32)CC1`, the Potency in test [1] is 3.16 µM (active); in test [6], 3.98 µM (active); in test [4], 3.98 µM (active); in [5] it was 2.03 µM (active).

Regarding `c1ccc(-c2ccc(C(c3ccccc3)n3ccnc3)cc2)cc1` (stereo not given), the Potency in [1] was 11.2 µM (active); in test [6], 7.94 µM (active); in test [2], 11.2 µM (active); in test [10], 12 µM (active); in test [7], 6.31 µM (active); in test [8] it was 8.91 µM (active). The Potency in [9] was 11.2 µM (active); in test [4], 2.82 µM (active); in test [5] it was 5.36 µM (active).

As for `C[C@@H]1CN(CCCn2c3ccccc3c3ccccc32)C[C@H](C)N1`, the Potency in test [1] is 8.91 µM (active); in [6] it was 1.78 µM (active); in test [8] it was 11.2 µM (active); in test [4] it was 7.08 µM (active); in [5], 2.39 µM (active).

Consider `CC(C)NC[C@@H](O)COc1cccc2ccccc12`, for which the Potency was 12.6 µM (active) in test [1]; 8.91 µM (active) in test [2]; 12.6 µM (active) in [8]; 7.94 µM (active) in test [4]; 1.69 µM (active) in test [5].

As to `CC1=C(C(=O)OC(C)C)C(c2cccc([N+](=O)[O-])c2)C(C(=O)OC2CN(C(c3ccccc3)c3ccccc3)C2)=C(N)N1` (stereo not given), the Potency in [1] is 8.91 µM (active); in test [6], 10 µM (active); in test [2], 4.47 µM (active); in test [10] it was 7.57 µM (active); in [7] it was 10 µM (active); in [8] it was 6.31 µM (active). For the same compound, the Potency in [9] was 7.08 µM (active); in test [4] it was 5.01 µM (active); in [5], 5.36 µM (active).

As for `Oc1c(I)cc(Cl)c2cccnc12`, the Potency in test [1], in [8] and in test [4] was 12.6 µM (active) throughout. Besides, the Potency result in test [2], in test [10], in test [3] and in test [5] was “inactive” each time.

For the compound `C[C@@H]1C[C@H]2[C@@H]3CCC4=CC(=O)C=C[C@]4(C)[C@@]3(F)[C@@H](O)C[C@]2(C)[C@H]1C(=O)CO`, the Potency entry in test [1], in test [2], in test [3], in test [7], in test [8] and in test [9] was “inactive” throughout.

As to `CN(C)CCCOc1nn(Cc2ccccc2)c2ccccc12`, the Potency entry in [1], in [6], in [2], in test [3], in test [7] and in test [8] was “inactive” in each case. Moreover, the Potency result in [9] was “inactive”. Besides, in test [5], the Potency was 2.28 µM (active).

As for `OCc1ccccc1O`, the Potency result in [1], in [2], in [10], in [3], in test [7] and in test [8] was “inactive” in each case. The Potency result in test [9] and in test [4] was “inactive” throughout.

With `CN(C)C(=S)SC(=S)N(C)C`, the Potency in test [1] was 11.2 µM (active); in test [6], 5.01 µM (active); in [9] it was 11.2 µM (active); in test [4] it was 11.2 µM (active); in test [5], 9.53 µM (active).

In the case of `CC1(C)CCC(NC(=O)[C@@H](N)CCC(=O)O)CC1`, the Potency result in [1], in test [6], in test [2], in test [3], in test [7] and in [8] was “inactive” throughout. Besides, the Potency result in test [9], in [4] and in [5] was “inactive” throughout.

Take `c1ccc(OCc2ccc(CCCN3CCOCC3)cc2)cc1`: the Potency entry in test [1], in test [6], in [2], in [7], in test [8] and in test [9] was “inactive” throughout. For the same compound, in test [4], the Potency entry was “inactive”.

Consider `CCOc1ccc2nc3cc(N)ccc3c(N)c2c1`, for which the Potency was 5.62 µM (active) in test [1]; 7.08 µM (active) in test [6]; 10 µM (active) in test [2]; 7.94 µM (active) in [3]; 7.94 µM (active) in [7]; 3.98 µM (active) in test [8]. Moreover, the Potency in test [9] was 4.47 µM (active); in test [4], 10 µM (active); in test [5], 3.38 µM (active).

Take `CC(=O)c1ccc2c(c1)N(CCCN1CCC(CCO)CC1)c1ccccc1S2`: the Potency result in [1], in [6], in test [2], in test [3], in test [7] and in test [8] was “inactive” throughout. In addition, the Potency entry in test [9] and in test [4] was “inactive” each time. For the same compound, the Potency in test [5] was 1.02 µM (active).

On to `O=C1[C@H]2CCCC[C@H]2C(=O)N1CCCCN1CCN(c2nsc3ccccc23)CC1`, for which the Potency result in test [1], in test [6], in test [3], in test [7], in test [8] and in [9] was “inactive” throughout. The Potency in test [5] was 15.1 µM (active).

In the case of `CN=C(NC#N)Nc1ccc(C2=NNC(=O)CC2C)cc1` (stereo not given), the Potency result in [10] and in [5] was “inactive” throughout.

Turning to `CCCOC(C(=O)OC1CCN(C)CC1)(c1ccccc1)c1ccccc1`, the Potency result in test [6] and in [3] was “inactive” in each case. In addition, the Potency in [5] was 6.01 µM (active).
